“And” between values parts separate entries of the source, which are not always exact repeats. Identical values can stand only once. In all, about 320,000 compounds went through this assay and about 1,900 (0.59%) were called active. Cut-off read from the data, not from the text of the source: active = inhibition mostly above about 10% (no sharp cut-off); inactive = mostly below about 6.7%. For the sample, actives were picked, then their nearest neighbours and some compounds at random.
What follows are compounds tested against Protein LANA1 (Human herpesvirus 8 type P (isolate GK18)) (UniProt Q9QR71) (assay: blockers of LANA interaction with H2A/H2B – biochemical, FP readout, HTS, primary screen (AID 2629)). Conditions: cell-free LANA-H2A/H2B peptide, fluorescence polarization, hits give high values, concentration not given here.
Chain of Protein LANA1 (Human herpesvirus 8 type P (isolate GK18)) (Q9QR71 whole entry, looked up): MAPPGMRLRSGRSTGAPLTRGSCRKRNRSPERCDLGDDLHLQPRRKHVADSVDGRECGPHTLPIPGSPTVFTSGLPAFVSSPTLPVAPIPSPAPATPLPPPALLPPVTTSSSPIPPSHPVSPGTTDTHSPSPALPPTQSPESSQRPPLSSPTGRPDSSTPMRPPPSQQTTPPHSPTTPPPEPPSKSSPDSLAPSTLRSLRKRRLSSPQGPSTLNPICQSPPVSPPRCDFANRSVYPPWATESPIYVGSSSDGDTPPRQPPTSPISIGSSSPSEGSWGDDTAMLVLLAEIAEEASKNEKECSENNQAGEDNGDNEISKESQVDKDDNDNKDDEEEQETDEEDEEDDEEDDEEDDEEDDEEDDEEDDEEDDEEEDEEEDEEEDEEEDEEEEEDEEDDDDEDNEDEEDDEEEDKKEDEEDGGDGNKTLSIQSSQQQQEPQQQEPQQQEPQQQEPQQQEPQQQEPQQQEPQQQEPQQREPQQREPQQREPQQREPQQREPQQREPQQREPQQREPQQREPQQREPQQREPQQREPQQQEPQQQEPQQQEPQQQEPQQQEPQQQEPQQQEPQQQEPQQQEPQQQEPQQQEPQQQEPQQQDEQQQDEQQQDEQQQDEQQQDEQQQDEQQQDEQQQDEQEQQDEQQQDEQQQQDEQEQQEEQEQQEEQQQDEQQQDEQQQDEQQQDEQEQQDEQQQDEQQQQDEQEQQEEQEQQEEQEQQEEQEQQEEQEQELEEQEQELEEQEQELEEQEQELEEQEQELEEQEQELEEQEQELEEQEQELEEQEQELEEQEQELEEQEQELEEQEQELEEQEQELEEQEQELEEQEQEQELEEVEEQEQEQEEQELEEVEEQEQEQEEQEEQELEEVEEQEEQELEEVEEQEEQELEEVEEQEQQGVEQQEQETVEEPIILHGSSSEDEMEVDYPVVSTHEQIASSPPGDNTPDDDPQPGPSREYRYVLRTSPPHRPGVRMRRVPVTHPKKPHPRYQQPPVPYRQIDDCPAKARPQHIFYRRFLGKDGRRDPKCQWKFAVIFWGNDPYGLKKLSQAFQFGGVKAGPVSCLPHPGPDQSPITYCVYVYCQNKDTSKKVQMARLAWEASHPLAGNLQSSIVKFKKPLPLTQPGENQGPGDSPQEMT
In the case of `CCOC(=O)c1[nH]c2ccc(OC)cc2c1NC(=O)CCN1CCN(Cc2ccccc2)CC1`, the inhibition is reported as 38.6% (active). `COc1cc(C(=O)Nc2ncccc2C)ccc1OCC(=O)N1CCOCC1` was tested, and the inhibition was -0.868% (inactive). With `CN(CC(=O)NCCc1ccc(S(N)(=O)=O)cc1)CC(=O)Nc1ccc(Cl)cc1` the inhibition was -9.65% (inactive). For `O=S(=O)(NC1CC1)c1ccc2c3c(cccc13)CC2`, the inhibition was -8.67% (inactive). With `COc1cc(NC(=O)COC(=O)CSc2ccc3ccccc3c2)c(C)cc1[N+](=O)[O-]` the inhibition was 10.3% (active). With `c1ccc(CN=C2Nc3ccccc3CS2)nc1` the inhibition was -3.85% (inactive). With `Brc1ccc(C2=CC(c3ccco3)n3ncnc3N2)cc1` (stereo not given) the inhibition was 35% (active). In the case of `O=C(COc1nc2ccccc2nc1N1CCOCC1)NCC(F)(F)F`, the inhibition is reported as 0.0185% (inactive). With `CCN1C(=O)[C@H]2[C@@H](c3ccc(C)cc3)N3C(=O)N(c4cccc(Br)c4)C(=O)[C@@]3(CC)[C@H]2C1=O` the inhibition was -2.34% (inactive). In the case of `N#CC1=C(SCc2ccc(C#N)cc2)N=C(N)C(c2nc(-c3ccccc3)cs2)C12CCCCC2` (stereo not given), the inhibition is reported as 5.1% (inactive). `CCCCNc1nc2c(c(=O)[nH]c(=O)n2C)n1CCOc1ccccc1` was tested, and the inhibition was -0.364% (inactive). For `CCOc1ccc2nc(N(CCN(C)C)C(=O)c3ccc4ccccc4c3)sc2c1`, the inhibition was -2.61% (inactive). `CCOC(=O)C(NS(=O)(=O)c1ccc(C)cc1)(C(F)(F)F)P(=O)(OCC(C)C)OCC(C)C` (stereo not given) was tested, and the inhibition was -0.856% (inactive). For `COc1c(Br)cc2c(C)c(C(=O)N3CCOCC3)oc2c1Br`, the inhibition was -7.01% (inactive). For `COc1cc(NC(=O)c2[nH]cnc2C(N)=O)cc(C(=O)Nc2cccc(C(F)(F)F)c2)c1`, the inhibition was -1.33% (inactive). `CCN(CC)CCCNC(=S)N(CCO)Cc1cc2cc3c(cc2[nH]c1=O)OCO3` was tested, and the inhibition was -0.647% (inactive). With `O=C(CN1CCN(c2ccccc2O)CC1)NC(=O)NCc1ccccc1` the inhibition was 2.65% (inactive). `Cc1cc(C)cc(C(=O)NC(CC(N)=O)c2ccc(N3CCC(N4CCCCC4)CC3)c([N+](=O)[O-])c2)c1` (stereo not given) was tested, and the inhibition was -1.95% (inactive). `CCC(C)NC(=O)CSC1=Nc2ccccc2C2=NC(CCC(=O)NCc3ccco3)C(=O)N12` (stereo not given) was tested, and the inhibition was 4.12% (inactive). In the case of `CCc1c(O)cc2n(c1=O)-c1ccccc1C2(C)C`, the inhibition is reported as 5.7% (inactive). With `O=C(NC(CC(=O)N1CCN(c2ccccc2)CC1)c1ccccc1)c1ccccc1Cl` (stereo not given) the inhibition was 4.7% (inactive). For `O=C(Nc1ccc(Br)cc1)C1CCC(=O)N1Cc1ccccc1Cl` (stereo not given), the inhibition was 1.59% (inactive). In the case of `COc1cc(NC(=O)c2ccccc2NS(=O)(=O)c2ccc(Cl)s2)cc(OC)c1`, the inhibition is reported as -1.77% (inactive). With `CC(C(=O)N1CCc2ccccc21)N(C)CC(=O)Nc1ccc(F)cc1` (stereo not given) the inhibition was 4.45% (inactive). With `Cc1ccc2cc(CCNC(=O)c3ccc4c(c3)OCO4)c(=O)[nH]c2c1` the inhibition was -1.83% (inactive). With `COC(=O)C1=C(C)NC2=C(C(=O)c3ccccc32)C1c1ccc(-c2ccc(C(=O)O)cc2)o1` (stereo not given) the inhibition was 3.17% (inactive). `O=C(Nc1nnc(-c2ccccc2)o1)c1cc(-c2cccs2)nc2ccccc12` was tested, and the inhibition was 14.9% (active). `CCOc1ccc(CCNC(=O)COC(=O)C2CCN(c3ccc(C(F)(F)F)cn3)CC2)cc1OCC` was tested, and the inhibition was 2.54% (inactive). In the case of `CN(C)C(=O)Cn1c(=O)n(S(=O)(=O)c2ccccc2)c2ccccc21`, the inhibition is reported as 14% (active). `COc1cccc(N2CC(C(=O)Nc3c(C)cccc3C)CC2=O)c1` (stereo not given) was tested, and the inhibition was -1.43% (inactive). For `CCOC(=O)c1c(C)nc2c(c1C)c(=O)oc1ccccc12`, the inhibition was 1.54% (inactive). `CCOC(=O)c1ccc(COC(=O)CCc2nc(-c3ccccc3)c(-c3ccccc3)o2)cc1` was tested, and the inhibition was -6.88% (inactive). In the case of `COCCNc1ncnc2c1nc1n2CCCC1`, the inhibition is reported as 3% (inactive). With `O=C(CN1CCN(c2cccc(Cl)c2)CC1)Nc1ccc(S(=O)(=O)N2CCOCC2)cc1` the inhibition was 145% (active). With `COc1ccc(S(=O)(=O)N(C)C[C@H]2Oc3c(NC(=O)Nc4ccc5c(c4)OCO5)cccc3C(=O)N([C@H](C)CO)C[C@@H]2C)cc1` the inhibition was 16.9% (active). For `CC(C)Oc1ccc(C(=O)NC(C)(C)CO)cc1`, the inhibition was 2.55% (inactive). With `COC(=O)C(C)n1cnc2c(nnn2-c2ccc(F)cc2)c1=O` (stereo not given) the inhibition was -1.75% (inactive). For `O=C(Cc1ccccc1Cl)N1CCOCC1`, the inhibition was -0.189% (inactive). For `COc1ccccc1NC(=O)COC(=O)CNC(=O)C1CCCCC1`, the inhibition was 2.31% (inactive). `CCn1c(=O)c2ccccc2n(CC(=O)N2CCCc3ccccc32)c1=O` was tested, and the inhibition was 0.719% (inactive). In the case of `Cc1ccc2cccc(OCCCOc3ccccc3CO)c2n1`, the inhibition is reported as -1.05% (inactive). With `C/C(=N/OC(=O)c1ccc(Br)cc1)c1ccc(C)cc1` the inhibition was 4.46% (inactive). `CC(=O)c1cc(C#N)c(SCC(=O)C(C)(C)C)nc1C` was tested, and the inhibition was -1.09% (inactive). For `Cc1nc(C)c2c(c1C(F)(F)F)-c1ccccc1C2(F)F`, the inhibition was 11.7% (active). In the case of `CCCCc1cc2c(s1)CCCC/C2=N/O`, the inhibition is reported as -0.97% (inactive). `Cc1cccc(NS(=O)(=O)c2ccc(C)c(C(N)=O)c2)c1` was tested, and the inhibition was 2.17% (inactive). For `CC1CCN(CCCn2c(SCC(=O)NC3CCCC3)nc3ccccc3c2=O)CC1`, the inhibition was 2.87% (inactive). For `COCc1ccc(C(=O)N2CCc3c([nH]c4ccccc34)C2c2ccccn2)s1` (stereo not given), the inhibition was 183% (active). For `COc1ccc(S(=O)(=O)Nc2cccnc2)c(Cl)c1Cl`, the inhibition was 12.6% (active). `CCN(C(=O)COC(=O)c1ccccc1O)c1cccc2ccccc12` was tested, and the inhibition was 4.86% (inactive). `COc1ccc(C(=O)NC2CC2)cc1OC1CCN(Cc2cnn(C)c2)CC1` was tested, and the inhibition was 2.53% (inactive). With `C=CCSc1nc2c(c(=O)[nH]c(=O)n2C)n1Cc1ccccc1` the inhibition was -0.531% (inactive). In the case of `Cc1cccn2c(=O)c3cc(C(=O)NC4CCCCC4)sc3nc12`, the inhibition is reported as 32.6% (active). In the case of `O=C(Nc1cccc(F)c1)NC1CCCCCCC1`, the inhibition is reported as 0.578% (inactive). With `CCCCSc1[nH]c(=O)c(C(=O)OCC)cc1C#N` the inhibition was 3.53% (inactive). For `N#CCCn1ncc2ccccc21`, the inhibition was 4.72% (inactive). `Nc1c(-c2ccccc2)nnn1Cc1ccccc1` was tested, and the inhibition was -2.36% (inactive). `CN(C)S(=O)(=O)c1ccc(NC(=O)COC(=O)c2n[nH]c3ccccc23)cc1` was tested, and the inhibition was 15.3% (active). For `Cc1nnc(NC2=NCCCCC2)o1`, the inhibition was 4.02% (inactive). With `O=C(O)Cc1csc(-c2cccc(Oc3ccccc3)c2)n1` the inhibition was -3.8% (inactive) and 4.18% (inactive). For `C=CCN(C(=O)Cn1ncc2c1-c1cc(C)ccc1OC2)c1ccccc1`, the inhibition was -5.38% (inactive). In the case of `Cc1noc(C)c1COc1ccc(C(=O)NCCOc2ccccc2)cc1`, the inhibition is reported as 2.1% (inactive). For `O=C(Nc1cccnc1)c1ccc(Cl)c([N+](=O)[O-])c1`, the inhibition was -2.67% (inactive). `COC(=O)c1ccccc1OCC(=O)N1CCN(c2ccc(Cl)cc2)CC1` was tested, and the inhibition was 3.13% (inactive). In the case of `CCOC(=O)c1nc(C)n(-c2ccc(Cl)cc2Cl)n1`, the inhibition is reported as -1.22% (inactive). In the case of `CC(=O)n1cc([C@@H]2C=C(C(=O)N3CCN(Cc4ccc5c(c4)OCO5)CC3)O[C@H](OCc3ccc(CO)cc3)C2)c2ccccc21`, the inhibition is reported as 1.33% (inactive). With `O=C(Nc1ccccn1)C1CCN(S(=O)(=O)c2ccccc2)CC1` the inhibition was -0.314% (inactive). `FC(F)(F)c1cnc(Oc2ccccc2-c2nnc(-c3ccc(Cl)cc3)o2)c(Cl)c1` was tested, and the inhibition was 0.331% (inactive). In the case of `O=C(Nc1ccccc1C(=O)N1CCCCCC1)c1ccccc1Cl`, the inhibition is reported as -5% (inactive). For `Cc1cc(Nc2ccc(Br)cc2)nc2ccccc12`, the inhibition was -0.269% (inactive). For `CN(c1ccccc1)S(=O)(=O)c1ccc(Cl)c(C(=O)OCC(N)=O)c1`, the inhibition was -3.79% (inactive). With `CCOCCCn1c(SCC(=O)Nc2cc(OC)ccc2OC)nc2ccccc2c1=O` the inhibition was 3.49% (inactive). For `O=C(c1ccc2c(c1)OCO2)N1CCOCC1`, the inhibition was -0.497% (inactive). In the case of `CCc1nn(CCCC(=O)NC(C)c2ccccc2)c(=O)c2cc3occc3n12` (stereo not given), the inhibition is reported as 1.99% (inactive). `Cc1ccc(C(=O)COC(=O)c2cccc(N3C(=O)c4c(C)nc5ccccc5c4C3=O)c2)cc1C` was tested, and the inhibition was 14.6% (active). For `Cc1nnc(SC(C(=O)c2ccccc2)c2ccccc2)[nH]c1=O` (stereo not given), the inhibition was -2.85% (inactive). `CCCCSCCCNC(=O)C1CCC(CNS(=O)(=O)c2ccc(NC(C)=O)cc2)CC1` (stereo not given) was tested, and the inhibition was -3.44% (inactive). For `CCOC(=O)N1CCN(C(=O)Cn2cnc3ccccc3c2=O)CC1`, the inhibition was 3% (inactive). For `COc1cccc(NC(=O)C/C(C)=N/NC(=O)C2CCCCC2)c1`, the inhibition was 3.19% (inactive). With `Cc1nc(SC(C)C)[nH]c(=O)c1Cc1ccccc1` the inhibition was 1.02% (inactive). In the case of `O=C(CCc1ccccc1)NNC(=O)COc1ccc(Cl)cc1`, the inhibition is reported as 77.8% (active). With `CC(C)(C)C1CCC(C(=O)NCC(c2cccs2)N2CCOCC2)CC1` (stereo not given) the inhibition was -3% (inactive). `CN1CCN(S(=O)(=O)c2ccc(Nc3ccc(F)cc3)nc2)CC1` was tested, and the inhibition was 3.84% (inactive). In the case of `Oc1ccccc1N1CCN(C(=S)NCc2ccccc2)CC1`, the inhibition is reported as 18.4% (active). For `CCc1nnc(NC(=O)[C@@H](NC(=O)c2cccc(C)c2)C(C)C)s1`, the inhibition was 1.78% (inactive). `CC(C)Cn1c(N)c(C(=O)COC(=O)C2CCCN2C(=O)c2cccs2)c(=O)n(C)c1=O` (stereo not given) was tested, and the inhibition was 18.2% (active). In the case of `COc1ccc(C(=O)NCCn2nc(C)cc2C)cc1OC1CCN(C(C)=O)CC1`, the inhibition is reported as 0.74% (inactive). For `Cc1ccc(NC(=O)C(C)Sc2nnc(C3CC3)n2C2CC2)cc1S(=O)(=O)N1CCOCC1` (stereo not given), the inhibition was -1.97% (inactive). For `COCCCNC(=O)C1CC(=O)N(CCc2ccccc2)C1` (stereo not given), the inhibition was 0.409% (inactive). `Cc1ncoc1C(=O)N1CCCC(C(=O)c2ccc3c4c(cccc24)CC3)C1` (stereo not given) was tested, and the inhibition was 1.25% (inactive).
